PMC5540273 (PLoS ONE, 2017)

Tests used:
Details in all cases: concentration: 1 μM,replicates: in singlicate; n = 1
PIP5K1A = test system: PIP5K1A
PIP5K1C = test system: PIP5K1C
PIP5K2B = test system: PIP5K2B
PIP5K2C = test system: T1, PIP5K2C
T1 construct: gene PIP4K2C

PKAC-alpha = test system: T2, PKAC-alpha
T2 construct: gene PRKACA

PKAC-beta = test system: T3, PKAC-beta
T3 construct: gene PRKACB

PKMYT1 = test system: PKMYT1
PKN1 = test system: PKN1
PKN2 = test system: PKN2
PLK1 = test system: PLK1
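Further: KINOMEscan kinase panel screen.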

Structure (SMILES)	%Inh (PIP5K1A)	%Inh (PIP5K1C)	%Inh (PIP5K2B)	%Inh (PIP5K2C)	%Inh (PKAC-alpha)	%Inh (PKAC-beta)	%Inh (PKMYT1)	%Inh (PKN1)	%Inh (PKN2)	%Inh (PLK1)
Cl.Cl.NC[C@H](CC1CCCCC1)NC(=O)c1cc(Br)c(-c2ccnc3[nH]ccc23)s1 [GSK1581427]	63%	35%	89%	36%	99.5%	99.6%	0%	31%	82%	0%
Cl.Oc1cc(-c2nc(-c3ccccc3)[nH]c2-c2ccncc2)ccc1Cl [SB-386023]	30%	0%	16%	0%	5%	1%	0%	0%	33%	1%
Cc1cc2cn[nH]c2cc1-c1cccc2c(N)c(C(N)=O)nnc12	16%	0%	0%	10%	1%	0%	0%	0%	0%	15%
Cc1ccc(-n2nc(C(C)(C)C)cc2NC(=O)Nc2ccc(OCCN3CCOCC3)c3ccccc23)cc1 [GW839464]	0%	37%	23%	19%	0%	34%	21%	100%	0%	24%
CN(C)CCOc1ccc(-c2cc(-c3c[nH]nc3-c3ccccn3)ccn2)cc1 [GW835314]	0%	16%	26%	8%	10%	0%	0%	100%	3%	42%
Cc1cc(C(=O)Nc2ccc(Oc3ccc4nc(NC(=O)C5CC5)cn4n3)cc2)nn1-c1ccccc1	3%	27%	50%	22%	0%	21%	0%	0%	11%	0%
CC(C)N1C(=O)Cc2cc(Nc3ncc(C(F)(F)F)c(NCc4cccc(S(C)(=O)=O)c4)n3)ccc21	34%	0%	57%	52%	0%	0%	15%	24%	7%	28%
C[C@H]1Oc2cc(cnc2N)-c2c(nn(C)c2C#N)CN(C)C(=O)c2ccc(F)cc21	0%	44%	0%	0%	18%	0%	33%	12%	0%	0%
C[C@@H]1CCN(C(=O)CC#N)C[C@@H]1N(C)c1ncnc2[nH]ccc12	0%	0%	0%	0%	0%	0%	20%	–	–	0%
C[C@@H](Oc1cc(-c2cnn(C3CCNCC3)c2)cnc1N)c1c(Cl)ccc(F)c1Cl	0%	0%	79%	0%	0%	0%	0%	2%	0%	0%
Nc1nc(Nc2ccccc2)cc(-c2ccc3c(N)n[nH]c3c2)n1 [GSK2225749]	46%	82%	38%	61%	0%	0%	0%	50%	0%	0%
Cl.Cl.Nc1nc(-c2ccc3c(N)n[nH]c3c2)cc(N2CCCC(NC(=O)c3ccccc3)C2)n1 (stereo not shown) [GSK2286775]	56%	55%	38%	25%	0%	0%	5%	41%	0%	0%
CCN(CC)CCCCNc1ncc2cc(-c3c(Cl)cccc3Cl)c(NC(=O)NC(C)(C)C)nc2n1	0%	0%	0%	3%	11%	0%	0%	0%	4%	0%
CC(C)Nc1cc(-c2ccc3c(N)n[nH]c3c2)nc(N)n1 [GSK2221681]	56%	28%	32%	0%	0%	0%	0%	29%	0%	0%
COc1ccc(C[C@@H](CN)NC(=O)c2cc(Br)c(-c3ccnc4[nH]ccc34)s2)cc1.Cl.Cl [GSK1389063]	46%	30%	64%	59%	99.7%	99.7%	0%	95.8%	90%	0%
Cc1n[nH]c2ccc(-c3cc(OC[C@@H](N)Cc4ccccc4)cnc3-c3ccoc3)cc12.O=C(O)C(F)(F)F.O=C(O)C(F)(F)F [GSK507358]	0%	38%	41%	31%	98.9%	98%	0%	33%	9%	3%
CCn1c(-c2nonc2N)nc2c(C#CC(C)(C)O)nc(OCCN)cc21.Cl.Cl [GSK902056]	1%	86%	9%	13%	67%	81%	8%	8%	0%	0%
CNC(=O)c1ccccc1Sc1ccc2c(/C=C/c3ccccn3)n[nH]c2c1	12%	0%	12%	0%	0%	0%	100%	0%	0%	0%
Cc1ccc2c(-c3ccncc3)c(-c3ccc(F)cc3)nn2c1.Cl [GW461484]	24%	24%	31%	10%	18%	22%	0%	0%	8%	0%
CCN(CC)CCOc1ccc(Nc2ncc3cc(-c4c(Cl)cccc4Cl)c(=O)n(C)c3n2)cc1 [SB-601273]	72%	82%	16%	90.7%	26%	0%	98.6%	57%	6%	26%
C=CC(=O)Nc1cc2c(Nc3ccc(F)c(Cl)c3)ncnc2cc1OCCCN1CCOCC1 [GW781483]	18%	0%	0%	27%	11%	10%	20%	18%	0%	0%
NC(=O)c1cc(-c2ccccc2)cc2c(C3CCNCC3)c[nH]c12 [GSK301362]	0%	33%	14%	75%	0%	11%	17%	50%	0%	10%
Cl.Cl.NC[C@H](Cc1ccc(C(F)(F)F)cc1)NC(=O)c1cc(Br)c(-c2ccnc3[nH]ccc23)s1 [GSK1487252]	0%	22%	39%	3%	99.4%	98.8%	10%	12%	79%	0%
O=C(NCCNc1ccnc(NCc2ccc(F)cc2)n1)c1cc2ccccc2s1 [GSK1379944]	0%	100%	20%	12%	7%	14%	74%	0%	0%	0%
Cc1occc1-c1nc(N)c(OC[C@@H](N)Cc2c[nH]c3ccccc23)cc1-c1cc2c(C)n[nH]c2cn1 [GSK1660450]	65%	42%	11%	0%	99.9%	99.3%	24%	63%	22%	57%
CN(C)CC(O)COc1ccc(Nc2nccc(-c3cnn4nc(N5CCOCC5)ccc34)n2)cc1 (stereo not shown) [GW767488]	37%	24%	77%	82%	0%	0%	9%	13%	38%	37%
O=C(NCCCN1CCOC1=O)c1cnc(NCc2cc(Cl)ccc2Cl)nc1NC1CCCC1	0%	39%	0%	7%	4%	6%	27%	0%	10%	0%
